The test has as its system Vero E6 infected with SARS-CoV-2. Kind of test: inhibition of SARS-CoV-2 cytopathic effect; higher = more antiviral protection, active = above 15. As to conditions: 1 nM; 48 h. Background: Damage to the host cells serves as the signal in cytopathic effect assays.
In the case of `O=C([O-])c1ccccn1.O=C([O-])c1ccccn1.O=C([O-])c1ccccn1.[Cr+3]` [chromium-picolinate], the “inhibition of SARS-CoV-2 cytopathic effect” value (shortened to “inhibition”) is 0.6% (inactive).

Consider `CN1[C@@H]2C[C@@H](O)C[C@H]1[C@@H]1O[C@@H]12` [scopine], for which the “inhibition” value is -0.81% (inactive). Consider `O=c1nc2ccccc2c2n1CC(CN1CCN(c3ccccc3)CC1)N2` (configuration not stated), for which the “inhibition” value was 3.05% (inactive). With `CC(C)NCC(O)COc1cccc2[nH]ccc12` (configuration not stated) [pindolol], the “inhibition” value is -3.04% (inactive).

For the compound `O=C(O)Cc1ccc(CCNS(=O)(=O)c2ccc(Cl)cc2)cc1` [daltroban], the “inhibition” value was -0.21% (inactive).

For the compound `NC[C@H]1O[C@H](O[C@H]2[C@H](O[C@@H]3O[C@H](CO)[C@@H](O)[C@H]3O)[C@@H](O)[C@H](N)C[C@@H]2N)[C@H](N)[C@@H](O)[C@@H]1O` [ribostamycin-sulfate], the “inhibition” value is 2.02% (inactive). To `CC12CCC(C(=O)N(CCCCN3CCN(c4ccccn4)CC3)C1=O)C2(C)C` (configuration not stated) [piricapiron] belongs -2.91% (inactive).

On to `COc1cccc(C=NCCN=Cc2cccc(OC)c2[O-])c1[O-].[Cl-].[Mn+3]`, for which the “inhibition” value was 2.33% (inactive).

As for `CC(=O)Nc1nnc(S(N)(=O)=O)s1` [acetazolamide], the “inhibition” value is -0.16% (inactive).

With `CC(=O)Nc1ccc(CC(=O)O)cc1` [actarit], the “inhibition” value is 1.96% (inactive). Regarding `Fc1ccc(C(OCCN2CCN(CCCc3ccccc3)CC2)c2ccc(F)cc2)cc1` [vanoxerine], the “inhibition” value was -2.38% (inactive).

Take `Cc1cccc(Cc2c[nH]cn2)c1C` [detomidine]: the “inhibition” value is -2.36% (inactive). Under `O=C(NS(=O)(=O)c1ccc(Br)s1)c1ccc(Cl)cc1Cl` [tasisulam] stands -0.54% (inactive); under `Oc1ccc2c3c1O[C@H]1[C@@H](O)CC[C@@]4(O)[C@@H](C2)N(CC2CCC2)CC[C@]314` [nalbuphine], 2.57% (inactive).

Consider `CN1C(C)(C)CCCC1(C)C` [pempidine], for which the “inhibition” value was -2.83% (inactive).

With `O=C(O)c1cc(=O)c2c(OCC(O)COc3cccc4oc(C(=O)O)cc(=O)c34)cccc2o1` [cromoglicic-acid], the “inhibition” value is -0.6% (inactive). Turning to `O=C(O)[C@H]1CC[C@H](c2cc3cccnc3c(-c3cccc(F)c3)n2)CC1`, the “inhibition” value was -3.3% (inactive). To `C=CCNc1ncnc2ccc(Br)cc12` belongs 2.47% (inactive). `CCN(CC)CCOCCOC(=O)C(CC)(CC)c1ccccc1` [oxelaidin]: the “inhibition” value is -3.54% (inactive).

For the compound `CCOc1ccc(-c2ccc(Cn3c(CC(C)(C)C(=O)O)c(SC(C)(C)C)c4cc(OCc5ccc(C)cn5)ccc43)cc2)cn1`, the “inhibition” value is 1.07% (inactive). As to `COc1ccccc1Oc1c(NS(=O)(=O)c2ccc(C)cn2)nc(-c2ccncc2)nc1OC`, the “inhibition” value was 1.47% (inactive). On to `Cc1cc(NC(=O)C(c2ccccc2)N2CCCc3ccccc32)no1` (configuration not stated), for which the “inhibition” value is 0.33% (inactive). To `C=C1/C(=C\C=C2/CCC[C@]3(C)[C@@H]([C@H](C)/C=C/C=C/C(O)(CC)CC)CC[C@@H]23)C[C@@H](O)C[C@@H]1O` [seocalcitol] belongs -3.06% (inactive). Under `COc1cccc(-n2nc(C(=O)O)cc2-c2ccc(C3CCCCC3)c(Cl)c2)c1` stands 0.77% (inactive). Turning to `COc1ccc(CNC(=O)c2sc3nc(C)cc(C)c3c2N)cc1`, the “inhibition” value was 1.68% (inactive). Under `CNc1cc2c(Nc3cccc(Br)c3)ncnc2cn1` stands -1.96% (inactive); under `CCCNC(=O)NS(=O)(=O)c1ccc(Cl)cc1` [chlorpropamide], 0.91% (inactive).
